Test results taken from PubChem BioAssay (Tox21).
Inconclusive results are not listed. The source made the active and inactive calls. Unless noted, calls follow the shape of the full dose curve.

How the values were obtained:
[1] = Nuclear factor erythroid 2-related factor 2/antioxidant responsive element (Nrf2/ARE) small molecule agonists: qHTS cell viability counter screen in human keratinocytes (AID 1919968; active = well fitted curve in the direction sought with a large enough effect in the repeat runs; an effect the other way counts as inactive or inconclusive; also: nearly all actives have a fitted effect of over 55% in size)
Method in brief: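 HaCaT ARE reporter line, 1,500 cells/well; 5 h settle, 37 C/5% CO2; cpd in DMSO pinned; 23 h exposure; CellTiter-Fluor, 1 h; fluorescence.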

[2] = Nuclear factor erythroid 2-related factor 2/antioxidant responsive element (Nrf2/ARE) small molecule agonists: luciferase reporter gene qHTS assay in human keratinocytes (AID 1919969); also: nearly all actives have a fitted effect of over 35% in size
[3] = biological target: Gonadotropin-releasing hormone receptor (Homo sapiens) (UniProt P30968); experiment: Human gonadotropin-releasing hormone receptor (GnRHR) small molecule agonists, calcium flux assay in GnRHR-HEK293 cells (AID 1920063); also: nearly all actives have a fitted effect of over 35% in size
Chain of Gonadotropin-releasing hormone receptor (Homo sapiens) (P30968 whole entry, looked up): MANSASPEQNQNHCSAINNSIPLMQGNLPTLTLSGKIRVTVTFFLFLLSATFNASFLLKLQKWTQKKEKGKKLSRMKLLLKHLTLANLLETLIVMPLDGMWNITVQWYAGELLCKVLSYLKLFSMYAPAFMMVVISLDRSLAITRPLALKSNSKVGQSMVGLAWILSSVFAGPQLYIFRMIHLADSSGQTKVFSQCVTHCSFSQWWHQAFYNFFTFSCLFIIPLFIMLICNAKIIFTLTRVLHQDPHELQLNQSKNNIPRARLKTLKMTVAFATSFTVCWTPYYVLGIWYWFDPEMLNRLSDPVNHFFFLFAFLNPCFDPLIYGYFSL
Method in brief: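 GnRHR-HEK293, 1500 cells/well, 18 h 37 C/5% CO2; Ca dye 1 h 37 C; cpd pinned (DMSO), agonist mode; kinetic FL 480/540, 3 min, 1 s reads; 15 conc, n=3.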

[4] = biological target: KiSS-1 receptor (Homo sapiens) (UniProt Q969F8); experiment: Human kisspeptin (KISS1R) small molecule agonists, calcium flux assay in KISS1R-HEK293 cells (AID 1920064; active = well fitted curve in the direction sought with a large enough effect in the repeat runs; an effect the other way counts as inactive or inconclusive)
Chain of KiSS-1 receptor (Homo sapiens) (Q969F8 whole entry, looked up): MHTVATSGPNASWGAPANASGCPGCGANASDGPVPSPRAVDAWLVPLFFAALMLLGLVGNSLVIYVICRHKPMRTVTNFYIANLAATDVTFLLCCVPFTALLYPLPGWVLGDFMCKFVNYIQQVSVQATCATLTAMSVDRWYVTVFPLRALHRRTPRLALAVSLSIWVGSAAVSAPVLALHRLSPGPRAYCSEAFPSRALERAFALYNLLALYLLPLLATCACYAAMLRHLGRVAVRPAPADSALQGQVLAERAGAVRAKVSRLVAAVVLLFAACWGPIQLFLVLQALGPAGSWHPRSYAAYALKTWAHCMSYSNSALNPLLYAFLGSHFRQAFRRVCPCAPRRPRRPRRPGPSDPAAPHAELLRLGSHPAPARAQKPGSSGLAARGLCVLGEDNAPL
Method in brief: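 Stable human KISS1R HEK293 line; 18 h plating, 37 C/5% CO2; calcium dye 1 h 37 C; compound pin transfer; kinetic fluorescence Ex/Em 480/540, 3 min.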

[5] = G protein-coupled receptor (GPCR) small molecule agonists, calcium flux assay: HEK293 wild type cell line counter screen (AID 1920065)
Method in brief: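 Kinetic fluorescence at Ex/Em 480/540, recorded every second over 3 min, served as the read-out after compound addition. Each compound was tested at 15 concentrations in triplicate on cells pre-loaded with calcium dye for 1 h.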

[6] = p53 small molecule agonists, cell-based qHTS assay with human liver microsomes (AID 1963577)
Method in brief: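 p53RE-bla cells, 4,000/well, compound added after 5 h, with human liver microsomes 0.5 mg/mL and NADPH 0.5 mg/mL final; 16 h at 37 C, then LiveBLAzer 2 h RT, fluorescence.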

[7] = p53 small molecule agonists, cell-based qHTS assay with rat liver microsomes (AID 1963578)
Method in brief: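 p53RE-bla cells, 4,000/well, pre-incubated 5 h, then given compounds plus rat liver microsomes (0.5 mg/mL final) and NADPH (0.5 mg/mL final). Incubation 16 h at 37 C; beta-lactamase reporter read by LiveBLAzer fluorescence after 2 h at room temperature.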

[8] = p53 small molecule agonists, cell-based qHTS assay with human liver microsomes: qHTS cell viability counter screen (AID 1963579); also: nearly all actives have a fitted effect of over 45% in size
Method in brief: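 p53RE-bla cells, 4,000/well, dosed 5 hours after plating, with human liver microsomes (0.5 mg/mL final) plus NADPH (0.5 mg/mL final), 16 hours at 37 C. Viability read as CellTiter-Glo luminescence after 30 min at room temperature.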

[9] = p53 small molecule agonists, cell-based qHTS assay with rat liver microsomes: qHTS cell viability counter screen (AID 1963580); also: nearly all actives have a fitted effect of over 45% in size
Method in brief: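 Intracellular ATP, by CellTiter-Glo luminescence, defines viability. HCT-116 p53RE-bla cells, 4,000 per well, were compound-treated in the presence of rat liver microsomes and NADPH for 16 h at 37 C.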

[10] = p53 small molecule agonists, cell-based qHTS assay (AID 1963582; active = well fitted activation curve with a large enough effect in the signal ratio in the repeat runs, not every such curve was filed as active; the % refers to the signal ratio)
Method in brief: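 Reporter line: p53RE-bla. Pre-incubation 5 h, 37 C, 5% CO2; compound (DMSO, pin tool) 16 h, 37 C; B/G FRET substrate 2 h RT; fluorescence intensity read.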

[11] = biological target: 5-hydroxytryptamine receptor 2A (Homo sapiens) (UniProt P28223); experiment: 5-hydroxytryptamine receptor 2A (HTR2A) small molecule agonists, cell-based qHTS assay (AID 1963587); also: nearly all actives have a fitted effect of over 30% in size
Chain of 5-hydroxytryptamine receptor 2A (Homo sapiens) (P28223 whole entry, looked up): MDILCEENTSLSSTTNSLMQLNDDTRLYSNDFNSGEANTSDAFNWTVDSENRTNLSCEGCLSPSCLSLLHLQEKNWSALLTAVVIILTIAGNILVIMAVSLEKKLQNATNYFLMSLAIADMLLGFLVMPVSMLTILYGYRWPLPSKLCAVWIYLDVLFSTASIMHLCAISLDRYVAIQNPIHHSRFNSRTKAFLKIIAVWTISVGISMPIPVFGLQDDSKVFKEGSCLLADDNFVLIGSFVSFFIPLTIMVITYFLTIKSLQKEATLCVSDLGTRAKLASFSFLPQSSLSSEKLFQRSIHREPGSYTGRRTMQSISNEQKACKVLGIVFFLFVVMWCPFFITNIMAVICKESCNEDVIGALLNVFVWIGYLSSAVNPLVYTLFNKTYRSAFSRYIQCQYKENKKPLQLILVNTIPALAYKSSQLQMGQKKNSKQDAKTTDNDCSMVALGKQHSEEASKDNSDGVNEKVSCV
Method in brief: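 Kinetic calcium-flux fluorescence (2 min, 1 sec intervals) after compound addition in agonist mode. HTR2A-CHO cells were cultured 18 h, then dye-loaded 1 h at 37 C.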

[12] = biological target: Muscarinic acetylcholine receptor M1 (Homo sapiens) (UniProt P11229); experiment: Cholinergic receptor muscarinic 1 (CHRM1) small molecule agonists, cell-based qHTS assay (AID 1963589); also: nearly all actives have a fitted effect of over 35% in size
Chain of Muscarinic acetylcholine receptor M1 (Homo sapiens) (P11229 whole entry, looked up): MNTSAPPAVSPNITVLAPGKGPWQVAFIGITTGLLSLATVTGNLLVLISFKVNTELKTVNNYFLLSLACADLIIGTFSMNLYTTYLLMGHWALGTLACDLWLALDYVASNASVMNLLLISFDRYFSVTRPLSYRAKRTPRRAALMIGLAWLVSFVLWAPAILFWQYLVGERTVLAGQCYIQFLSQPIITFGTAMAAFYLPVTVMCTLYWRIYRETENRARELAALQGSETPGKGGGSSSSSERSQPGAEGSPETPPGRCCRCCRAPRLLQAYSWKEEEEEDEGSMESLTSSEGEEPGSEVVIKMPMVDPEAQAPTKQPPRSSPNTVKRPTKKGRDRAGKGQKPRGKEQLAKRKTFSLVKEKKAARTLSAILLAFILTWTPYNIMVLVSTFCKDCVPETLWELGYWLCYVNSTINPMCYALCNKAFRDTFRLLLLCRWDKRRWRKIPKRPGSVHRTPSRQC
Method in brief: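 Human M1 in stable CHO line; 18 h plating, 1 h dye load 37 C; cpd added (agonist mode); Ca2+ fluorescence kinetic read, 1 s intervals; 15 conc, 3 runs.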

[13] = cAMP Responsive Elements (CRE) small molecule agonists, cell-based qHTS assay (AID 1963590)
Method in brief: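 HEK 293T CRE-bla, 2,000 cells/well, 18 h preincubation 37 C/5% CO2; cpds (DMSO) pinned, 3 h; LiveBLAzer B/G FRET substrate, 2 h RT.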

[14] = cAMP Responsive Elements (CRE) small molecule antagonists, cell-based qHTS assay (AID 1963591; active = well fitted inhibition curve with a large enough effect in the signal ratio in the repeat runs, not every such curve was filed as active; the % refers to the signal ratio)
Method in brief: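 Beta-lactamase reporter read by FRET substrate (LiveBLAzer B/G) after 2 h at room temperature. CRE-bla HEK293T cells had received compound plus 0.25 uM (final) NKH477 for 3 h at 37 °C.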

[15] = biological target: Beta-2 adrenergic receptor (Homo sapiens) (UniProt P07550); experiment: Adrenergic beta2 receptor (ADRB2) small molecule antagonists, cell-based qHTS assay (AID 1963592); also: series mostly up to about 92 µM; nearly all actives have a fitted effect of over 50% in size
Chain of Beta-2 adrenergic receptor (Homo sapiens) (P07550 whole entry, looked up): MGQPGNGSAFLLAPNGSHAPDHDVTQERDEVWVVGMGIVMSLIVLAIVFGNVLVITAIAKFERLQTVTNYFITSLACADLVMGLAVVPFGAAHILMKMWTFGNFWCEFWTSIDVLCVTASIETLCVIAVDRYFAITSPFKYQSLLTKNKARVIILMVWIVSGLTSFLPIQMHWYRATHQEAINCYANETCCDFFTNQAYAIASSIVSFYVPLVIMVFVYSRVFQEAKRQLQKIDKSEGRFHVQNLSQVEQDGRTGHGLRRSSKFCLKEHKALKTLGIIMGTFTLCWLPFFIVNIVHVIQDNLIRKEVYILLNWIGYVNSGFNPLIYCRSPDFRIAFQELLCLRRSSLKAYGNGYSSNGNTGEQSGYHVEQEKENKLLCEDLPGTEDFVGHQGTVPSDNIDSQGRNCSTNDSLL
Method in brief: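 Cells (CHO, stable ADRB2 overexpression) incubated 18-20hr at 37C; compounds added from DMSO; agonist mix (1nM isoproterenol, 100uM IBMX, 25uM Ro-20-1724) added; 0.5hr RT; d2-cAMP and anti-cAMP-cryptate added; 1hr RT; 665/615 nm read.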

[16] = biological target: Beta-2 adrenergic receptor (Homo sapiens) (UniProt P07550); experiment: Adrenergic beta2 receptor (ADRB2) small molecule agonists, cell-based qHTS assay (AID 1963593);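 also: CHO cells stably overexpressing human ADRB2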
Method in brief: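 CHO cells stably over-expressing ADRB2 were plated overnight at 37C, then dosed with compounds plus a stimulation mix containing 100uM IBMX and 25uM Ro-20-1724 for 0.5hr at room temperature. cAMP was measured by HTRF competition, 1hr.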

[17] = biological target: D(2) dopamine receptor (Homo sapiens) (UniProt P14416); experiment: Dopamine D2 receptor (DRD2) small molecule agonists, cell-based qHTS assay (AID 1963594); also: nearly all actives have a fitted effect of over 35% in size
Chain of D(2) dopamine receptor (Homo sapiens) (P14416 whole entry, looked up): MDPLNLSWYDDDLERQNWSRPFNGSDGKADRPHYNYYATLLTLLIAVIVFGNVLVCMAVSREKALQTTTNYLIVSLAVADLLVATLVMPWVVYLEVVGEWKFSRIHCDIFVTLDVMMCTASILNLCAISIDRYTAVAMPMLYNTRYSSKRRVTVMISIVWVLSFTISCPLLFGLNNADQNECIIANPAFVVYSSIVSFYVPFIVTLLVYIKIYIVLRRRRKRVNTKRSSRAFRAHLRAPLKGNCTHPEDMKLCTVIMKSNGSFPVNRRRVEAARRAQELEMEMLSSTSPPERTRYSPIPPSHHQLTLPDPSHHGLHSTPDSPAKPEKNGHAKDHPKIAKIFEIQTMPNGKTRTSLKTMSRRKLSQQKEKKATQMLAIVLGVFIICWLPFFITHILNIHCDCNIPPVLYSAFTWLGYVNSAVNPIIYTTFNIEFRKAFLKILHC
Method in brief: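 cAMP accumulation in DRD2-HEK293 cells measured by HTRF after 1 h detection; compounds added 10 min before NKH477 (200nM […]) forskolin-analogue stimulation, 30 min at room temperature, with Ro20-1724 present at 0.1 mM final.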

[18] = biological target: Muscarinic acetylcholine receptor M1 (Homo sapiens) (UniProt P11229); experiment: Cholinergic receptor muscarinic 1 (CHRM1) small molecule antagonists, cell-based qHTS assay (AID 1963588); also: nearly all actives have a fitted effect of over 40% in size
Method in brief: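 CHRM1-CHO calcium-flux assay, antagonist mode. Cells were seeded 18 h, dye-loaded 1 h at 37 C and given compound for 5 min at RT, then acetylcholine was added at 50nM. FDSS fluorescence was read 3 min; 15 concentrations, three runs.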

[19] = biological target: D(2) dopamine receptor (Homo sapiens) (UniProt P14416); experiment: Dopamine D2 receptor (DRD2) small molecule antagonists, cell-based qHTS assay (AID 1963595; active = well fitted inhibition curve with a large enough effect in the signal ratio in the repeat runs, with a control signal flat; the % refers to the signal ratio)
Method in brief: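 Cells were plated and grown for 24 h at 37 °C. Ro20-1724 (0.1 mM final) went in first, then compound for 10 min. NKH477 (200 nM) with quinpirole (12 nM) followed for 30 min at RT, then HTRF detection reagents for 1 h.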

Measured: Potency

CC(C)C(=O)C(C)C
not listed: [18] | [19]
inactive: all other assays above

CCC(C)C1N=C(C)C(C)S1 (configuration not stated)
not listed: [16]
inactive: all other assays above

NCc1cccc(CN)c1
not listed: [12] | [18]
inactive: all other assays above

Cc1ccc(C(=O)O)cc1
not listed: [16]
inactive: all other assays above

N[C@@H](CCC(=O)Nc1ccc([N+](=O)[O-])cc1)C(=O)O
not listed: [11] | [17]
inactive: all other assays above

C=CCCCCCCCCO
inactive: all assays above

C=CC(=O)NCOCC(C)C
inactive: all assays above

CCCCCCCCCCCCCCO
not listed: [16] | [17]
inactive: all other assays above
